In PubChem BioAssay AID488890 (Southern Research Specialized Biocontainment Screening …, 2010):
Among all 320,000 compounds or so, about 1,300 (0.41%) were called active. Roughly 3% stayed inconclusive and do not appear here. The rule behind the calls is not given here. Only a sample is shown. Measured potencies and affinities stand elsewhere.

Assay: growth inhibition of non-replicating M. tuberculosis (AID 488890);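 note: plate controls were DMSO cells for no effect and high antibiotic wells for full effect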
Settings: Mycobacterium tuberculosis non-replicating, at 25 µM, stronger effect = higher value

SMILES | inhibition [%]
COc1ccc(NC(=S)N2CCNC(=O)C2CC(=O)Nc2cccc(Cl)c2C)cc1 (stereo not given) | 51.6
Cc1ccc([N+](=O)[O-])cc1N=Nc1c(C)[nH]n(C(N)=S)c1=O | -4.79
CC(=O)Nc1ccc(N=Nc2c(C)[nH]n(C(N)=S)c2=O)cc1 | -7.76
CCN(CC)S(=O)(=O)c1ccc(N=Nc2c(C)[nH]n(C(N)=S)c2=O)cc1 | -7.96
CC(=O)N(C)c1ccc(N=Nc2c(C)[nH]n(C(N)=S)c2=O)cc1 | -34.4
O=C(Cn1nc(Cc2cccnc2)c2ccccc2c1=O)N1CCN(c2ccccn2)CC1 | 2.03
Cc1ccccc1CNC(=O)C(=O)NCC1OCCCN1S(=O)(=O)c1ccc(F)cc1C (stereo not given) | 16.5
Cc1cc(C)n2nc(SCC(=O)c3cc(C)n(-c4cc(C)on4)c3C)nc2n1 | 35.9
NC(=O)NCC12CC3CC(CC(C3)C1)C2 | -1.98
O=C(O)COc1ccc(S(=O)(=O)N2CCCC2)cc1 | -9.2
CNC(=O)COc1ccc(S(=O)(=O)N2CCCC2)cc1 | -27.9
COc1cccc(-c2cn(-c3cccc(C(F)(F)F)c3)c(=S)[nH]2)c1 | 5.54
Cc1cccc(OC(=O)c2cccnc2)c1 | 74.1
COC(=O)c1ccc2nccnc2c1 | -20.4
CN(Cc1ccccc1)C(=O)c1ccc(NC(=O)c2ccccc2)cc1 | -0.423
Cn1c(-c2ccccc2)cc2ccccc21 | -0.86
CCOc1c(C(N)=O)cc([N+](=O)[O-])cc1[N+](=O)[O-] | 7.1
Cc1ccc(CNc2ccc([N+](=O)[O-])cc2C(N)=O)cc1 | -0.61
COc1ccc(CCNC(=O)c2cc3cc(F)ccc3nc2C)cc1OC | 2.52
O=C(O)CCCN=CC1=C(O)CNC1=O | 2.02
COc1ccccc1Oc1coc2cc(OCC(N)=O)ccc2c1=O | 32.8
COc1ccc(-c2oc3ccccc3c(=O)c2OCC(=O)O)cc1 | 6.78

SMILES | inhibition [%]
COc1ccccc1-c1coc2cc(OC(=O)/C=C/c3ccccc3)ccc2c1=O | 33.4
COc1ccccc1-c1coc2cc(OC(=O)N3CCOCC3)ccc2c1=O | 17.2
CCOc1ccccc1Oc1coc2cc(OCC(=O)O)ccc2c1=O | -6.12
COc1ccc(-c2oc3ccccc3c(=O)c2OC(C)=O)cc1 | 64.7
CCC(=O)NCCNc1ccc([N+](=O)[O-])cn1 | -5.26
Cc1onc(C(N)=O)c1C(=O)Nc1ncc(C(F)(F)F)cc1Cl | -30.8
Cc1ccc(C(=O)N2CCN(c3ccccc3F)CC2)cc1NC1=NC2CS(=O)(=O)CC2S1 (stereo not given) | -2.79
CC(Cc1cccs1)NC(=O)c1cccs1 (stereo not given) | 75.3
CC(Cc1cccs1)NC(=O)Nc1cccc(Cl)c1 (stereo not given) | 48.3
CNc1ccc(C2(O)C(=O)c3ccccc3C2=O)cc1 | 50.8
CCN(c1ccc(NC(=O)COC(=O)c2ccc(S(=O)(=O)N3CCCC3)cc2)cc1)C(C)C | 11.1
COC(=O)/C(=C1/Oc2ccc(C)cc2S1)C(F)(F)F | 6.15
COC(=O)/C(=C1/Oc2ccc(C(C)(C)C)cc2S1)C(F)(F)F | 32.3
CC(=O)c1cccc(NC(=O)CN(C)S(=O)(=O)c2ccccc2)c1 | 1.23
CC[C@H](C)[C@H](NC(=O)[C@H](Cc1ccc(O)cc1)NC(=O)[C@@H](N)C(C)C)C(=O)N[C@@H](Cc1cnc[nH]1)C(=O)N1CCC[C@H]1C(=O)N[C@@H](Cc1ccccc1)C(=O)O | -4.04
CN(C)S(=O)(=O)c1ccc(N2CCCC2)c(C(=O)NNC(=O)c2ccccc2)c1 | 37.4
COc1cc(/C=N/Nc2nc(C)cc(C)n2)ccc1OC(=O)c1ccco1 | 23.8
O=c1cc(-c2cccs2)oc2ccc(Cl)cc12 | 19.9
O=c1oc(-c2cccs2)nc2ccc(Cl)cc12 | 79.1
CC(NC(=O)CCNC(=O)c1ccco1)c1ccccc1 (stereo not given) | -4.55
CCCCCCC1CC(CC(=O)Nc2ccc([N+](=O)[O-])cc2)C(=O)O1 (stereo not given) | 46
CCCCCC1CC(CC(=O)Nc2ccc([N+](=O)[O-])cc2)C(=O)O1 (stereo not given) | 29.9

SMILES | inhibition [%]
OCCCC1CCCN(Cc2cn[nH]c2-c2ccc(F)cc2F)C1 (stereo not given) | -4.41
COc1ccc(CC(=O)Nc2ccc(N3CCCCC3)cc2)cc1 | 10.3
O=C(O)Cc1ccc(NC(=O)Nc2ccc3c(c2)OCO3)cc1 | -6.44
OCCN1CCN(Cc2ccc3ccccc3c2)CC1 | 0.76
CC(C)(C)c1cc(C(=S)N2CCN(CCO)CC2)cc(C(C)(C)C)c1O | 19.5
OC1CCN(Cc2cccc(Oc3ccccc3)c2)CC1 | -6.53
CC(C)(C)c1cc(CN2CCCCC2)cc(C(C)(C)C)c1O | 16.6
CC1=NN(Cc2cc(C(C)(C)C)c(O)c(C(C)(C)C)c2)C(=O)C1 | -2.66
OC1CCN(Cc2ccc3ccccc3c2)CC1 | 12.5
COCCCn1c(C)nnc1SCC(=O)NNC(=O)COc1ccc(Cl)cc1 | 0.75
CSc1ccccc1C(=O)NCCSC(C)(C)C | -2.18
COc1ccccc1NC(=O)COc1ccc(/C=N/NC(=O)CSCc2cc(C)cc(C)c2)cc1 | 8.98
CN(C)c1ccc(C(=O)Nc2ccc(O)c3c(=O)cc(-c4ccccc4Cl)oc23)cc1 | 7.25
O=C(Cn1cncn1)c1ccc(Cl)cc1 | -4.45
CC1=NN(C(=O)COc2ccccc2)C(O)(c2cccnc2)C1 (stereo not given) | -18.8
CCC1=NN(C(=O)COc2ccccc2C)C(O)(c2ccncc2)C1 (stereo not given) | -19
CC1=NN(C(=O)Cc2ccccc2)C(O)(c2ccccc2)C1 (stereo not given) | 7.51
CCOC(=O)N1N=C(C)CC1(O)c1ccc(Cl)cc1 (stereo not given) | -5.02
COc1ccc(C(=O)Nc2ccc3nc(N4CCN(C)CC4)cc(C)c3c2)c(OC)c1 | 76
CCc1nonc1NC(=O)c1oc2ccc(F)cc2c1C | -7.95
CN1CCN(S(=O)(=O)c2ccc(NS(=O)(=O)c3ccccc3)cc2)CC1 | 2.91
CC1CC(C)CN(C(=O)c2ccc(S(=O)(=O)N3CCCC3)cc2)C1 (stereo not given) | 62.4

SMILES | inhibition [%]
Cc1cc(C(F)(F)F)nc(SCC(=O)c2cccc([N+](=O)[O-])c2)n1 | 14.9
O=C(COC(=O)c1ccc(Cl)c(S(=O)(=O)N2CCOCC2)c1)NCc1ccco1 | -2.49
O=C(Cc1ccc(-c2ccccc2)cc1)OCC(=O)N1CCCC1=O | 16.6
CSc1ccc(-c2sc(Nc3ccccc3)n[n+]2-c2ccc(F)cc2)cc1 | 20.5
CN(C)c1ccc(-c2sc(Nc3ccccc3)n[n+]2-c2ccc(F)cc2)cc1 | 60.9
Cc1cc(C(=O)NCCC2=CCCCC2)c(C)o1 | 15.7
O=C(NCc1ccccn1)C1CCC(CNS(=O)(=O)c2cccc3nsnc23)CC1 (stereo not given) | 0.68
O=C(Nc1ccccc1O)c1ccc(NS(=O)(=O)c2cccc3cccnc23)cc1 | 27.4
Cc1ccc(/C=C(\NC(=O)c2ccccc2)C(=O)NC(Cc2ccccc2)C(=O)O)cc1 (stereo not given) | -0.85
Cc1ccc(O)c(CO)n1 | 1.36
CC(=O)Nc1ccccc1/C=C/c1ccc2c(C)ccc(O)c2n1 | 77.9
CN1CCCN(C(=O)c2ccc(Cl)cc2)CC1 | -25.6
Cc1sc2nc(CSc3ccc([N+](=O)[O-])c(C(F)(F)F)c3)[nH]c(=O)c2c1C | -14.8
CCCC1(CCC)NC(=O)N(CC(=O)N2CCN(C(=O)c3ccco3)CC2)C1=O | 0.73
Cn1nc(-c2ccc(OCC(N)=O)cc2)c2ccccc2c1=O | 27.5
CNC(=O)COc1ccc(-c2nn(C)c(=O)c3ccccc23)cc1 | -6.01
CCN1CCN(c2nc(N)c([N+](=O)[O-])c(Nc3cccc(C)c3)n2)CC1 | 71.8
CCOC(=O)CNC(=O)N1CCc2ccc(NC(=O)c3ccccc3OC)cc2C1 | 44.4
CCN(C(=O)COC(=O)c1cccc(S(=O)(=O)N2CCOCC2)c1)C1CCS(=O)(=O)C1 (stereo not given) | -11
O=c1cc(C(F)(F)F)[nH]c2ccccc12 | -4.11
Cc1cccc2c(=O)cc(C(F)(F)F)[nH]c12 | 52.3
O=C(O)CCCNS(=O)(=O)c1ccc(NCc2ccccc2)c(C(=O)O)c1 | -9.34

SMILES | inhibition [%]
COC(=O)C1=NN(C(=O)c2ccc(C)cc2)C(O)(c2ccc(Cl)cc2)C1 (stereo not given) | 68.2
O=C(c1ccccc1)N1N=C(c2ccccc2)CC1(O)C(F)(F)F (stereo not given) | 66.9
CC1=NN(C(=O)c2ccccc2Br)C(O)(c2cccnc2)C1 (stereo not given) | 1.25
CCC1(O)CC(C(=O)OC)=NN1C(=O)c1ccccc1 (stereo not given) | 50.2
CC1=NN(C(=O)c2ccccc2Cl)C(O)(c2cccnc2)C1 (stereo not given) | -11.1
Nc1ccc(C(=O)N2N=C(c3ccccc3)CC2(O)C(F)(F)F)cc1 (stereo not given) | 18.4
CCOC(=O)N1N=C(c2ccccc2)CC1(O)C(F)(F)F (stereo not given) | -6.72
CC1=NN(C(=O)CCc2ccccc2)C(O)(c2ccncc2)C1 (stereo not given) | -17.3
CC(=O)Nc1sc(C)c(C)c1C(=O)OCC(=O)Nc1ccccc1 | 6.17
CSc1ncccc1C(=O)OCc1ccc([N+](=O)[O-])cc1 | 39.8
COc1ccc(C(=O)N/N=C2\CCc3ccccc32)cc1OC | -1.04
Cc1cccc(NC(=O)C[n+]2ccccc2)c1 | 16.1
Cc1c(NC(=O)COC(=O)c2cc(-c3ccc(-c4ccccc4)cc3)nc3ccccc23)c(=O)n(-c2ccccc2)n1C | -36
NC(=O)c1nsc(C(=O)N(c2cccc(F)c2)C(C(=O)NCC2CCCO2)c2c[nH]c3ccccc23)c1N (stereo not given) | 29.5
CC1=NN(C(=O)Cc2ccccc2)C(O)(c2cccnc2)C1 (stereo not given) | -2.18
CC1=NN(C(=O)c2ccco2)C(O)(c2ccccc2)C1 (stereo not given) | 70.5
O=C(c1ccccc1)N1N=C(c2ccc(F)cc2)CC1(O)C(F)(F)F (stereo not given) | 67.9
O=C(c1ccco1)N1N=C(c2ccc(Cl)cc2)CC1(O)C(F)(F)F (stereo not given) | 58
C=CCn1c(SCC(=O)Nc2ccccc2OC)nc2c([nH]c3ccccc32)c1=O | -4.69
COc1ccccc1-c1nnc(SCc2nc3ccccc3[nH]2)n1C | 25.9
O=C(Nc1cccc(F)c1)Nc1ccc2c(c1)C(=O)OC2 | -9.41
Cc1cccc(C)c1OCC(=O)NCC1COc2ccccc2O1 (stereo not given) | -21
